Gal4-VP16 FLuc = Gal4-VP16 reporter inhibition counter-screen; Drosophila S2 Gal4-VP16 UAS-luciferase, luminescence, 20 h; Potency, µM (series often up to 53.6 µM), most hits filed as inhibitors; hit rate 3.5% among 310,000; AID 2546;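 note: Gal4-VP16 expression switched on by copper sulfate through the metallothionein promoter; nearly all actives have a fitted effect of over 50% in size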
ELG1 DNA repair = inhibitors of ELG1-dependent DNA repair in HEK293T cells; HEK293T ELG1-luciferase reporter, luminescence, 16 h; DNA damage induced by 5-fluorouridine; Potency, µM (highest dose often 46.1 µM), actives largely listed as inhibitors; hit rate 2.3% among 330,000; note: nearly all actives have a fitted effect of over 55% in size
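Overnight (16 hr) co-exposure of 2,000 cells/well to 5-fluorouridine and compound at 37 °C preceded detection. Luciferase was quantified via ONE-Glo luminescence; loss of signal denotes inhibition.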
p53 reactivation = restores transcriptional activity of mutant p53 | H1299 p53-A138V BP100-luciferase reporter, luminescence, 24 h | Potency, µM (series often up to 92.2 µM), hits mostly activators | hit rate 0.063% among 320,000; note: nearly all actives have a fitted effect of over 45% in size
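H1299 (p53-null), stable ts p53-A138V + BP100-Luc; 1000 cells/well, Opti-MEM/10% FBS; cpd 4 pt, 1:5; 24 h, 37 deg C, 5% CO2; detection reagent 10 min RT; luminescence.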
Giardia kill = kills Giardia lamblia; AID 540267; activity change, % at 7.66 µM, hits read low; hit rate 0.15% among 340,000; Giardia lamblia trophozoite viability; in the data active = activity change below about -80%; inconclusive = between about -30% and that limit;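 note: parasites exposed to compound for two days anaerobically before the ATP read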
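Trophozoite viability was measured as ATP-dependent luminescence, read 15-30 min after reagent addition. Before that, parasites at 100 cells/well were exposed to compounds for 48 h, anaerobically, at 37 deg C.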
BRCA1 expr up = increases BRCA1 expression | hit rate 1.1% among 380,000 | MCF7-BRCA1-FFLuc reporter, luminescence, 48 h; response scale: scaled: vehicle 0%, 10 µM genistein 100% | Potency, µM (top dose mostly 46.1 µM), actives largely listed as activators; note: nearly all actives have a fitted effect of over 80% in size
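Cells: MCF7-BRCA1-FFLuc, 2000/well. Exposure: 48 h, 37 °C, 5% CO2. Read: luminescence, 15 min post-substrate. Controls: genistein 10 microM (maximal activation), DMSO (neutral).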
RORgamma inh = inhibitors of mouse ROR gamma transcriptional activity. Drosophila S2 Gal4-RORgamma UAS-luciferase reporter, 20 h. Potency, µM (doses to about 53.6 µM), hits mostly inhibitors. hit rate 5.4% among 310,000; note: nearly all actives have a fitted effect of over 60% in size
Target sequence (P51450 whole entry, looked up, the tested form may be a part): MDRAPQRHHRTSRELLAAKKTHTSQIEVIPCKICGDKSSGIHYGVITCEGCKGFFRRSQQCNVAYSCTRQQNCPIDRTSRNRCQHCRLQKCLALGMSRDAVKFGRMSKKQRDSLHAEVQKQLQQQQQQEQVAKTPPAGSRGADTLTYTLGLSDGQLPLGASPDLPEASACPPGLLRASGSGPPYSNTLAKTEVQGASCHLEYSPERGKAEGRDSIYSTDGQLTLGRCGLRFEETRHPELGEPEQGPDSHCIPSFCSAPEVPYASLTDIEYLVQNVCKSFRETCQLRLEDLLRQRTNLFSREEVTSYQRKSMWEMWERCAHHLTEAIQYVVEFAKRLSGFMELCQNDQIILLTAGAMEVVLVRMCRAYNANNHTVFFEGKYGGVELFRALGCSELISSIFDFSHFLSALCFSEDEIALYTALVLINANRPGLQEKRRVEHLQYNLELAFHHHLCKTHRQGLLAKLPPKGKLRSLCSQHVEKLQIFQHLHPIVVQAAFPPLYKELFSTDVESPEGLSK
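Luciferase reporter read in Schneider cells carrying Gal4-RORγ (mouse) and UAS-Photinus luciferase; cells given compound 1 h before 700 uM copper sulfate induction, then incubated 20 h at ambient temperature.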
Hits are given with their value; n = inactive; u = inconclusive; x = no result shown; ! = not confirmed by another sample; [ ] = another dose, or the depositor's remark. Only some compounds are listed: those with a hit (about 7.6% of all), similar ones and a draw of the others. Unless noted, calls come from the whole dose curve; as a rule, active = well fitted curve in the direction sought with a large enough effect; inconclusive = small, poorly fitted or top-dose-only effect, or another doubt; inactive = no such curve, though single readings can be large; an effect the other way counts as inactive or inconclusive.

SMILES	Gal4-VP16 FLuc	ELG1 DNA repair	p53 reactivation	Giardia kill	BRCA1 expr up	RORgamma inh
CCOC(=O)c1sc(NC(C)=O)cc1C	n	n	n	n	n	n
Cc1ccc(S(=O)(=O)n2nc(OC(=O)c3cccc(F)c3)cc2N)cc1	n	n	n	n	n	n
COc1ccc(-c2cn(Cc3ccc(C(N)=O)cc3)c(-c3ccncc3)n2)cc1	x	u	u	n	4.5µM	x
Cc1cnc(C(=O)OCC(=O)Nc2ccc(C)c(S(=O)(=O)N(C)C)c2)cn1	n	n	n	n	n	n
CC(C)C(c1nnnn1Cc1cccs1)N1CCN(C(=O)c2ccco2)CC1 (stereo not drawn)	n	6.5µM	n	n	n	n
O=C1C=CC(=O)N1CCNc1ncc(C(F)(F)F)cc1Cl	6.3µM	u	n	n	n	5µM
CCOC(=O)c1ccc(NC(=S)N2CCC(O)CC2)cc1	n	u	u	n	12.6µM	n
Cc1cccc(/C=N/NC(=O)Cc2ccc(Cl)cc2)c1O	1µM	u	n	n	n	1.12µM
COc1ccccc1N(C)S(=O)(=O)c1ccc(C(=O)Nc2ccc(N3CCOCC3)cc2)cc1	n	23µM	n	n	n	n
NC(=O)NC(=O)COC(=O)CCCSc1nc2ccccc2s1	8.91µM	n	n	n	n	11.2µM
O=C(NCCN1C(=O)S/C(=C\c2ccccc2)C1=O)c1cc(S(=O)(=O)N2CCOCC2)c(Cl)cc1Cl	n	14.6µM	n	n	n	n
COc1cccc(/C=C2/SC(=S)N(CC(=O)NNC(=O)c3ccccc3OC)C2=O)c1	u	n	n	n	n	10µM
Clc1cccc(-c2ccc(CNCc3ccccn3)o2)c1	u	n	x	n	n	11µM
NC(=O)CSCc1c(Cl)cccc1Cl	n	n	n	n	n	n
COc1ccccc1NC(=O)C1=C(C)NC(SCC(=O)c2ccc(C)cc2)=C(C#N)C1c1ccco1 (stereo not drawn)	n	16µM	n	x	x	n
O=C(Nc1ccc(Cl)cc1)c1nc[nH]c1C(=O)N1CCN(c2ccccc2)CC1	x	n	n	n	n	x
C#C[C@@]1(O)CC[C@@H]2[C@H]3CCC4=C/C(=N\O)CC[C@H]4[C@@H]3CC[C@]21CC	n	x	x	x	x	n
Cc1ccccc1-c1n[nH]c(=S)n1/N=C/C=C/c1ccco1	n	n	n	n	n	2.5µM
Cc1ccc(CCNC(=O)CCn2c(=O)c3cccn3c3ccc(F)cc32)cc1	n	n	n	u	n	n
O=C(C1CCN(S(=O)(=O)c2cccnc2)CC1)N1CCN(c2cccc(Cl)c2)CC1	u	21µM	n	n	n	n
CC(=O)Nc1ccc(NC(=O)C2(C)Cc3c(-c4ccc(NC(C)=O)cc4)ccnc3O2)cc1 (stereo not drawn)	x	x	x	x	n	x
COc1ccc(C(=O)Nc2cc(-c3ccc(C)cc3)no2)cc1	n	n	n	n	n	3.16µM
COc1cc(C(=O)NCCNc2nc3cc(C)ccc3cc2C#N)cc(OC)c1OC	n	u	x	n	n	u
COc1ccc(-c2cc(C(=O)Nc3cc(S(N)(=O)=O)ccc3C)c3ccccc3n2)cc1OC	x	x	x	n	n	x
O=C1/C(=C\c2ccccc2)SC(=S)N1CCC(=O)N1CCCCC1CCO (stereo not drawn)	n	n	u	n	n	n
SMILES	Gal4-VP16 FLuc	ELG1 DNA repair	p53 reactivation	Giardia kill	BRCA1 expr up	RORgamma inh
CCOc1cc(NC(=S)NCC2CCCO2)c(OCC)cc1NC(=O)c1ccc(F)cc1 (stereo not drawn)	u	n	n	n	n	u
Nc1ccccc1N=Nc1ccccc1N	u	u	x	n	n	10µM
Cc1cccc(N2CCN(C(=O)c3ccc(N4CCCC4=O)cc3)CC2)c1C	n	18.4µM	n	n	n	n[10 µM]
O=C(NCc1ccccc1)c1ccc(NC(=O)C2CCCCC2)cc1	x	x	x	n	n	x
COc1ccc2c(c1)O[C@@H](c1cccc(C(F)(F)F)c1)[C@H](OC(=O)Nc1ccc(C)c(Br)c1)C2=O	n	x	x	x	x	n
CCC(Cc1ccccc1)n1c(=S)[nH]c2ccccc2c1=O (stereo not drawn)	u	n	n	n	n	3.5µM
CCOC(=O)c1c(C)[nH]c(C(=O)OCc2nc3ccsc3c(=O)[nH]2)c1C	x	x	x	x	n	x
CC(=O)OCCn1c(Br)nc2c1c(=O)[nH]c(=O)n2C	n	n	n	n	n	n[10 µM]
CC(C)NC(=S)N/N=C1\CCCCC1C1CCCCC1 (stereo not drawn)	3.5µM	u	u	n	n	1µM
CCOc1ccccc1Nc1nnc(SCc2nnc(-c3cc(OC)c(OC)c(OC)c3)o2)s1	u	5.8µM	n	n	n	n
O=C(N/N=C/c1ccco1)c1cc(-c2ccncc2)nc2ccccc12	x	n	x	n	n	x
COc1ccc(/C=C/C(=O)c2ccccn2)cc1	11.2µM	u	u	n	u	11.2µM
CCOC(=O)C(=O)/C(C#N)=C/Nc1ccccc1	n	n	n	n	n	n
Cc1ccc(C)c(S(=O)(=O)Nc2ccccc2C(=O)Nc2cc(C)on2)c1	n	26µM	n	n	n	n
CC(OC(=O)c1ccc(NC(N)=O)cc1)C(=O)Nc1ccc2c(c1)OCCO2 (stereo not drawn)	x	n	n	n	n	x
COc1ccccc1NC(C)C(=O)c1c[nH]c2ccccc12 (stereo not drawn)	x	x	x	x	12.6µM	x
CC1=NN(C(N)=S)C(=O)C1N=Nc1ccccc1C (stereo not drawn)	0.0447µM	u	n	n	n	0.1µM
COC(=O)c1ccc(Sc2nnnn2-c2ccccc2)c([N+](=O)[O-])c1	u	n	n	n	n	13µM
CCNC(=S)Nc1cccc(F)c1C	n	n	n	n	n	13µM
Fc1cccc(Cn2ccc(-c3ccc4c(c3)OCO4)n2)c1	n	u	u	n	10µM	u
CCC(CC)C(=O)NCc1ccc2c(c1)cc(C)n2C	n	n	n	n	n	n
CCOC(=O)c1ccc(NC(=O)C2CCCN(S(=O)(=O)c3ccc(F)cc3)C2)cc1 (stereo not drawn)	n	16.4µM	n	n	n	u
CCOC(=O)C1CCCN(C(=O)c2cc(S(=O)(=O)N3CCCCC3)ccc2Cl)C1 (stereo not drawn)	x	n	n	n	n	x
COc1ccc(N/N=C(\C#N)C(N)=O)cc1	n	u	n	n	n	n
O=C(N/N=C/c1ccc([N+](=O)[O-])o1)c1ccncc1	u	u	n	n	n	u
SMILES	Gal4-VP16 FLuc	ELG1 DNA repair	p53 reactivation	Giardia kill	BRCA1 expr up	RORgamma inh
NC(=O)c1cccc(N=Cc2cc(Cl)cc(Cl)c2O)c1	n[10 µM]	n	n	n	n	n
Cc1cc(N2CCN(C(=O)c3ccco3)CC2)n2nc(-c3cccc(Cl)c3)cc2n1	u	13µM	n	n	n	u
COc1ccc(NC(=O)C2CCCN(S(=O)(=O)c3c(C)[nH]c(=O)[nH]c3=O)C2)cc1Cl (stereo not drawn)	n	n	n	n	n	n
O=C(NCc1nc2ccccc2[nH]1)C1=C[C@@H](c2csc3ccccc23)C[C@@H](OCCCCO)O1	n	23.1µM	n	n	n	n
C[C@]12c3[nH]c4ccc(Cl)cc4c3CCN1C(=O)[C@@H](CC(=O)NCc1cccc(C(F)(F)F)c1)C[C@@H]2C(=O)N1CCOCC1	x	23µM	n	n	n	x
COc1ccc(C(=O)NCCn2cc(SCC(=O)Nc3cc(C)on3)c3ccccc32)cc1OC	n	u	n	n	n	n
CCOC(=O)CC1ON(C)C(=O)N1c1ccc([N+](=O)[O-])cc1 (stereo not drawn)	n	n	n	n	n	n

Compound activity as filed in PubChem.
